Reference: PubChem BioAssay AID1159580 (chemical genetic matrix, 2015)
Out of some 5,500 compounds screened, about 2,000 (36%) were called active. Another 18% or so got no clear call; they are omitted. Cut-off read from the data, not from the text of the source: active = normalized growth mostly below about 0.91 (no sharp cut-off); inconclusive = no clear call, values can overlap the other calls; inactive = mostly above about 0.92. The list shows a part of the results.

Assay: chemical genetic growth profiling, strain panel (AID 1159580);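 note: tested at 20 µM; growth read once vehicle control cultures reached saturation at 30 °C; 1 = growth at the plate median or of vehicle wells; lower values mean less growth of the strain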
Conditions: S. cerevisiae deletion strains, growth OD

Measured: normalized growth

CO[C@H]1[C@H](O)[C@H](O[C@H]2CC[C@]3(C)C4CC[C@]5(C)C(C6=CC(=O)OC6)CC[C@]5(O)C4CC[C@@H]3C2)O[C@@H](C)[C@@H]1O (some centres undefined)
inactive: locus YAL013W, strain DEP1, hits give low values 1.01 | locus YAL021C, strain ccr4, hits give low values 1 | locus YAL026C, strain drs2, hits give low values 1.01 | locus YAL030W, strain snc1, hits give low values 1 | locus YBL061C, strain skt5, hits give low values 0.993 | locus YBR009C, strain hhf1, hits give low values 1.01 | locus YBR021W, strain FUR4, hits give low values 1.02 | locus YBR023C, strain chs3, hits give low values 0.999 | locus YBR171W, strain sec66, hits give low values 0.984 | locus YBR229C, strain ROT2, hits give low values 1.01 | locus YBR231C, strain swc5, hits give low values 1.03 | locus YBR279W, strain paf1, hits give low values 1.01 | locus YCL011C, strain gbp2, hits give low values 0.992 | locus YCL016C, strain dcc1, hits give low values 1 | locus YCL029C, strain bik1, hits give low values 1.01 | locus YCL061C, strain MRC1, hits give low values 0.996 | locus YCL069W, strain vba3, hits give low values 1 | locus YCR088W, strain abp1, hits give low values 1 | locus YDL005C, strain med2, hits give low values 0.994 | locus YDL035C, strain GPR1, hits give low values 1.02 | locus YDL040C, strain nat1, hits give low values 1.02 | locus YDL074C, strain BRE1, hits give low values 1.02 | locus YDL101C, strain DUN1, hits give low values 1.02 | locus YDL134C, strain PPH21, hits give low values 1 | locus YDL185W, strain tfp1, hits give low values 1 | locus YDL192W, strain arf1, hits give low values 1.01 | locus YDR001C, strain nth1, hits give low values 0.994 | locus YDR069C, strain doa4, hits give low values 0.997 | locus YDR101C, strain arx1, hits give low values 0.993 | locus YDR137W, strain rgp1, hits give low values 1 | locus YDR150W, strain NUM1, hits give low values 1.01 | locus YDR159W, strain sac3, hits give low values 0.997 | locus YDR162C, strain NBP2, hits give low values 1.02 | locus YDR195W, strain ref2 0.989 | locus YDR297W, strain sur2, hits give low values 1.01 | locus YDR318W, strain mcm21, hits give low values 1.01 | locus YDR334W, strain swr1, hits give low values 1.03 | locus YDR335W, strain msn5, hits give low values 1.01 | locus YDR388W, hits give low values 1.01 | locus YDR392W, strain spt3, hits give low values 0.991 | locus YDR502C, strain sam2, hits give low values 1 | locus YEL003W, strain gim4, hits give low values 1.02 | locus YEL037C, strain rad23, hits give low values 1.01 | locus YEL061C, strain CIN8 (second series), hits give low values 0.987 | locus YEL061C, strain CIN8, hits give low values 1.01 | locus YER015W, strain faa2, hits give low values 1 | locus YER016W, strain bim1, hits give low values 1 | locus YER110C, hits give low values 1.02 | locus YER111C, strain swi4, hits give low values 1.01 | locus YER155C, strain BEM2 (second series), hits give low values 1.03 | locus YER155C, strain BEM2, hits give low values 1.02 | locus YER167W, strain BCK2, hits give low values 1.02 | locus YFR010W, strain ubp6, hits give low values 1.01 | locus YGL078C, strain dbp3, hits give low values 1 | locus YGL086W, strain mad1, hits give low values 1.01 | locus YGL167C, strain pmr1, hits give low values 1 | locus YGL173C, strain kem1, hits give low values 0.996 | locus YGL227W, strain vid30, hits give low values 0.997 | locus YGL240W, strain doc1, hits give low values 1.02 | locus YGL248W, strain PDE1, hits give low values 1.01 | locus YGL253W, strain hxk2, hits give low values 0.996 | locus YGR078C, strain PAC10, hits give low values 1.01 | locus YGR135W, strain pre9, hits give low values 1.02 | locus YGR229C, strain SMI1, hits give low values 1.03 | locus YGR252W, strain gcn5, hits give low values 0.964 | locus YHR013C, strain ard1, hits give low values 0.98 | locus YHR027C, strain rpn1, hits give low values 0.979 | locus YHR030C, strain SLT2, hits give low values 1.01 | locus YHR079C, strain IRE1 (second series), hits give low values 1.01 | locus YHR094C, strain hxt1, hits give low values 1.01 | locus YHR129C, strain ARP1, hits give low values 1.01 | locus YHR142W, strain chs7, hits give low values 1.02 | locus YHR200W, strain rpn10, hits give low values 1.01 | locus YIL066C, strain RNR3, hits give low values 1.01 | locus YIL073C, strain SPO22, hits give low values 1.02 | locus YIL125W, strain kgd1, hits give low values 0.997 | locus YIR030C, strain dcg1, hits give low values 0.998 | locus YJL092W, strain hpr5, hits give low values 1 | locus YJL095W, strain BCK1 (second series), hits give low values 0.981 | locus YJL095W, strain BCK1, hits give low values 1.04 | locus YJL115W, strain asf1, hits give low values 0.999 | locus YJL129C, strain trk1, hits give low values 0.974 | locus YJL134W, strain LCB3, hits give low values 1.01 | locus YJL154C, strain vps35, hits give low values 1.01 | locus YJL164C, strain tpk1, hits give low values 0.998 | locus YJL166W, strain qcr8, hits give low values 1 | locus YJL168C, strain set2, hits give low values 1.01 | locus YJL187C, strain SWE1 (second series), hits give low values 1.02 | locus YJL187C, strain SWE1, hits give low values 0.998
